Test results published in PubChem BioAssay (EPA / NIEHS).
Calls of active or inactive are those of the source. How the source made its calls: active means hit-call score of the fitted dose curve at least 0.9, where 1 is the maximum; inactive means score below 0.9.

Experiment: CCTE_Shafer_MEA_acute_burst_percentage_std: CCTE's Neural Acute Assay for Standard Deviation of Burst Percentage, Shafer Lab (AID 2284018);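 further: fitted in the negative direction so actives lower burst percentage SD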
Procedure: CCTE_Shafer_MEA_acute assay is conducted using Axion Biosystems 48 well microelectrode array (MEA) plates and Maestro recording system. Each well of the MEA plate contains a grid of 16 microelectrodes embedded in the culture surface. Electrically active cells, such as neurons, can be cultured over the electrodes, and electrical activity in these cells can be recorded extracellularly. The spontaneous firing of neurons is captured from each electrode on a microsecond timescale providing both temporally and spatially precise data. […] The CCTE_Shafer_MEA_acute assay uses primary cultures of rat cortical neurons. As these cultures mature over time, neural networks develop functional activity and form cohesive networks in which electrical activity can be highly coordinated. Baseline 40-minute recordings are made on days post-plating 13 or 15, followed by a secondary 40-minute recording after chemical exposure.CCTE_Shafer_MEA_acute_burst_percentage_std is a component of the CCTE_Shafer_MEA_acute assay. It measures the percentage of spikes (action potential firing) in a single-electrode burst (temporally-clustered groups of spikes) as the number of spikes in bursts divided by the total number of spikes during a recording in a microelectrode array (MEA) using Axion Biosystems Maestro 768 channel amplifier with the AxIS adaptive spike detector. The standard deviation of the burst percentages across electrodes is calculated to report a well-level value. The recordings before and after chemical treatment are used to calculate a percent change in the standard deviation of the burst percentage in each well.Data from the assay component CCTE_Shafer_MEA_acute_burst_percentage_std was analyzed into 1 assay endpoint. This assay endpoint, CCTE_Shafer_MEA_acute_burst_percentage_std, was analyzed in the negative analysis fitting direction relative to DMSO as the negative control and baseline of activity. Using a type of functional reporter, gain or loss-of-signal activity can be used to understand electrical activity.
Spontaneous activity in the cortical cultures was recorded using an Axion Biosystems Maestro 768 channel amplifier and Axion Integrated Studios (AxIS) v1.8 (or later) software. The amplifier recorded from all channels simultaneously (gain = 1200 x; sampling rate = 12.5 kHz/channel): raw signals were filtered with a Butterworth band-pass filter (300-5000 Hz), which filters out slower local field potentials leaving only fast potentials, i.e., "spikes", arising from extracellular currents associated with action potentials (Pine 2006; Wheeler and Nam 2011). On-line spike detection of filtered signals was conducted with the AxIS adaptive spike detector, using a threshold of 8x the root mean squared (rms) noise on each channel. Any electrodes with rms noise levels greater than 5 uV were grounded (e.g., no data were recorded). Once grounded, an electrode was grounded for the duration of the experiment. All recordings were conducted at 37 C. Wells were deemed usable if on the day of the exposure >/= 10 electrodes were active (defined as >/= 5 spikes/min). On DIV 13 or 15, a minimum of three wells from one cortical culture preparation were treated with each compound (0.03-40 uM). Prior to recording baseline activity, each mwMEA plate was placed in the Maestro at 37 C and allowed to sit for 20 min while firing rates stabilized. Baseline activity (40 min) was recorded before the addition of each compound. An additional 40 min of spontaneous activity was recorded in the presence of each compound. Changes in network parameters relative to baseline were assessed following compound treatment.

Compound | outcome | AC50
CCN(Cc1cccc(S(=O)(=O)O)c1)c1ccc(C(=C2C=CC(=[N+](CC)Cc3cccc(S(=O)(=O)O)c3)C=C2)c2ccccc2S(=O)(=O)[O-])cc1 | inactive | –
CC/C(=C(/CC)c1ccc(O)cc1)c1ccc(O)cc1 | – | 35.4 µM (active)
CC(C)(C)c1cc(/C=C2\SC(N)=NC2=O)cc(C(C)(C)C)c1O | inactive | –
CC[C@@H]1C[C@H](N(Cc2cc(C(F)(F)F)cc(C(F)(F)F)c2)C(C)=O)c2cc(C(F)(F)F)ccc2N1C(=O)OC(C)C | inactive | –
CO[C@H]1/C=C/O[C@@]2(C)Oc3c(C)c(O)c4c(O)c(c(/C=N/N5CCN(C)CC5)c(O)c4c3C2=O)NC(=O)/C(C)=C\C=C\[C@H](C)[C@H](O)[C@@H](C)[C@@H](O)[C@@H](C)[C@H](OC(C)=O)[C@@H]1C | inactive | –
O=C(O)c1ccccc1-n1cc(C(=O)O)c(=O)c2cc(Nc3c(F)cc(F)cc3Cl)c(Cl)cc21 | inactive | –
CCCCOC(=O)c1ccc(O)cc1 | inactive | –
C[C@]12CC[C@@H]3c4ccc(O)cc4CC[C@H]3[C@@H]1CC[C@H]2O | inactive | –
Cc1c2ccccc2c(C)c2c1ccc1ccccc12 | – | 35.2 µM (active)
CN(C)C(=O)C1(N2CCCCC2)CCN(CC[C@@]2(c3ccc(Cl)c(Cl)c3)CN(C(=O)c3ccccc3)CCO2)CC1 | inactive | –
CC(C)(c1cc(Br)c(O)c(Br)c1)c1cc(Br)c(O)c(Br)c1 | inactive | –
COc1cccc([C@H](O)C2CCN(CCc3ccc(F)cc3)CC2)c1OC | inactive | –
CC(O)CC(C)(C)O (stereo unspecified) | inactive | –
CC(=O)N1CCN(c2ccc(OC[C@H]3CO[C@](Cn4ccnc4)(c4ccc(Cl)cc4Cl)O3)cc2)CC1 | – | 32.9 µM (active)
NC(=O)c1nc(-c2cccc(-c3cc(F)ccc3OCC(F)(F)C(F)(F)F)c2)n[nH]1 | – | 2.16 µM (active)
Cc1cn([C@H]2C[C@H](N=[N+]=[N-])[C@@H](CO)O2)c(=O)[nH]c1=O | inactive | –

Compound | outcome | AC50
CN(C)c1ccc(C(=C2C=CC(=[N+](C)C)C=C2)c2ccc(N(C)C)cc2)cc1 | – | 2.72 µM (active)
NCc1cccc(C2CCN(C(=O)c3ccc(C#Cc4ccccc4F)o3)CC2)c1 | inactive | –
O=C1O[C@H]([C@@H](O)CO)C(O)=C1O | inactive | –
COc1cc(C(=O)NC2CCN(C)CC2)ccc1Nc1ncc2c(n1)N(C1CCCC1)CC(F)(F)C(=O)N2C | inactive | –
CCN(CC)C(=O)c1cc(S(=O)(=O)Cc2ccccc2)c(N2CCC(c3ccccc3)CC2)cc1N(CC)CCN(C)C | inactive | –
O=c1[nH]sc2ccccc12 | inactive | –
c1ccc2n[nH]nc2c1 | inactive | –
CCCCCCCCOC(=O)c1cc(O)c(O)c(O)c1 | – | 7.82 µM (active)
CN1C(=O)CC[C@H]1c1cccnc1 | inactive | –
OC12N=C(c3ccccc3)SC1Cc1cc(Cl)ccc12 (stereo unspecified) | – | 30.7 µM (active)
CN(C[C@@H](CC[N+]12CCC(C3CCCCC3)(CC1)CC2)c1ccc(Cl)c(Cl)c1)C(=O)c1cc(C(F)(F)F)cc(C(F)(F)F)c1 | – | 2.53 µM (active)
Clc1ccccc1C(c1ccccc1)(c1ccccc1)n1ccnc1 | – | 9.25 µM (active)
CC1=CC(=O)/C(=C(/C)O)C(=O)O1 | inactive | –
CCCCCCCCCCCCO | inactive | –
Cc1cc2c(cc1C(F)(F)F)N(C(=O)Nc1ccc(Oc3cccnc3C)nc1)CC2 | inactive | –
